This is a sample that favours compounds with a hit; in the whole collection about 1.5% have one here.
TCR act: activates T cell receptor signaling; AID 504894; primary human leukocytes, anti-CD3, IL-2 HTRF, 48 h; 330,000 tested, under 10 active; Potency, µM (highest dose often 9.22 µM), usual class: activators
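Readout: HTRF IL-2, Eu-cryptate/d2 antibody pair, 320nm excitation, 665nm emission. Stimulus: a-CD3 beads, no co-stimulation. Cells: primary human leukocytes. Exposure: 48 hr with compound.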
BRCA1 expr act: BRCA1 expression activation; MCF7-BRCA1-FFLuc reporter, luminescence, 48 h; response scale: scaled: vehicle 0%, 10 µM genistein 100%; Potency, µM (top dose mostly 46.1 µM), most hits filed as activators; 380,000 compounds, 1.1% hits; also: nearly all actives have a fitted effect of over 80% in size
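First, MCF7-BRCA1-FFLuc cells (2000/well) attach for 2 h; next, compounds are pin-added and incubated 48 h at 37 °C; finally, luciferase reagent is added and luminescence read after 15 min.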
Akt phos inh: inhibitors of Akt phosphorylation; Neuro2A IGF-stimulated pAkt S473 HTRF, 20 min; active compounds read low; activity change, % for hits at 50 µM; 360,000 compounds, 0.32% hits; AID 651550; in the data active = activity change below about -80%; inconclusive = mostly about -51% to -80%
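Single-point screen (50 µM final compound) in Neuro2A cells stimulated 20 min with 6 nM IGF at 37 deg C. After lysis, Ser473-phosphorylated Akt read by HTRF (ex 330 nm, em 615/665 nm) as the 665/615 ratio.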
PINK1 modulator: modulators of PINK1 expression | PINK1 immunofluorescence, high-content cytometry, 24 h | Potency, µM (doses to about 76.6 µM), most hits filed as activators | 410,000 compounds, 0.2% hits; active = well fitted activation curve with a large enough effect; inconclusive = small, poorly fitted or top-dose-only effect; cell line not stated here; also: nearly all actives have a fitted effect of over 65% in size
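A stable cell line was treated with compounds at 5 concentrations for 24 hours, with CCCP as control. PINK1 levels and mitochondrial localization were measured by immunofluorescence with mitochondrial, cell and nuclear markers after fixation, read by laser-scanning cytometry.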
A number is an active result; 0 = inactive; ? = inconclusive; - = no result given; [ ] = dose if it differs, or a comment. Unless noted, calls follow the shape of the dose curve; as a rule, active = well fitted curve in the direction sought with a large enough effect; inconclusive = small, poorly fitted or top-dose-only effect, or another doubt; inactive = no such curve, though single readings can be large; an effect the other way counts as inactive or inconclusive.

SMILES	TCR act	BRCA1 expr act	Akt phos inh	PINK1 modulator
Cc1ccc(CSc2nnc(-c3ccc(NS(=O)(=O)c4ccccc4)cc3)o2)cc1	0	0	0	0
Cc1cc(SCC(=O)c2ccccc2)nc(C)n1	0	10µM	0	0
NC(N)=N/N=C/c1cc([N+](=O)[O-])ccc1O	0	0	0	0
O=C(CSc1nc2ccccc2[nH]1)c1ccccc1F	0	2µM	0	0
O=C(c1ccccc1)c1cccc(NC(=O)c2ccco2)c1	0	11µM	0	0
COc1ccc(C(=O)NCCn2ccc3ccccc32)c(OC)c1	0	7.9µM	0	0
CN(C)S(=O)(=O)c1ccc2[nH]cc(/C=C/c3nc4ccccc4c(=O)n3-c3ccccc3)c2c1	-	0	0	11µM
CCOC(=O)Cc1csc(NC(=O)c2ccc(C)o2)n1	0	0	0	0
CCOc1ccc2nc(SCC(=O)N(C)C3CCS(=O)(=O)C3)[nH]c2c1 (centres undefined)	0	0	0	0
Cc1c(C(=O)c2ccccc2)oc2ccc3ccccc3c12	0	10µM	0	0
O=Cc1ccc(OCc2ccc3ccccc3c2)cc1	0	4.47µM	0	0
Cc1cccc(C)c1OCc1cc(C(=O)N2CCC(c3ccccc3)CC2)no1	0	?	0	0
O=C(Nc1nccs1)c1ccc(-c2ccccc2[N+](=O)[O-])o1	0	3.5µM	0	0
Fc1ccc(CSc2ncnc3sc4c(c23)CCCC4)cc1	0	0	-114%	0
C/C(=N\Nc1nncc2ccccc12)c1ccc(C(C)(C)C)cc1	0	2.5µM	0	0
N#CC(C#N)=Cc1cnc(N2CCN(c3ccccc3)CC2)s1	0	0	0	31.6µM
Cc1cc(C(=O)N2CCOc3ccc(CN4CCC(Oc5cccnc5)CC4)cc3C2)c(C)o1	-	-	-	0
Cc1ccccc1-c1cc(C(=O)Nc2sc(C(=O)OC(C)C)c(C)c2C#N)c2ccccc2n1	0	0	0	12.6µM
O=C(CNC(=O)c1ccc([N+](=O)[O-])cc1)c1ccccc1	0	6.3µM	0	0
CNc1nc(-c2ccc([N+](=O)[O-])cc2)cs1	0	10µM	0	0
Cc1ccc(NC(=O)c2ccc3c(c2)NC(=O)CS3)nc1	0	7.9µM	0	0
Cc1cc(-c2ccc(S(=O)(=O)Nc3ccc(Cl)cc3C)cc2)on1	-	-	-	0
CCOC(=O)c1ccc2[nH]c(C)c(C)c2c1	0	13µM	-	0
COc1ccc(N2C(=O)[C@@H]3C[C@H]2CN3Cc2cccn2-c2nccs2)cc1Cl	-	-	-	0
CCN(CC)CCCNC(=O)CCC(=O)Nc1ccc2nc(N3CCCCC3)cc(C)c2c1	0	11µM	0	0
SMILES	TCR act	BRCA1 expr act	Akt phos inh	PINK1 modulator
O=C(Nc1cccc(-c2nc3ncccc3o2)c1)c1sc2cc(Cl)ccc2c1Cl	-	0	0	10µM
CCN1/C(=C2\SC(=S)N(Cc3ccccc3)C2=O)Sc2ccccc21	0	0	0	?
Cc1cc(C)n(-c2cccc(C(=O)NCC3Cc4cc(Cl)cc(-c5cnccn5)c4O3)c2)n1 (centres undefined)	-	-	-	0
CCOc1ccccc1NC(=O)N1C2CCCC1CC(NC(=O)C1CC1)C2 (centres undefined)	0	0	-88%	0
Cc1cnc(C)c(-c2cccc3c2OC(CNC(=O)C[C@@H]2C[C@@H](C)NC(=S)N2)C3)n1 (some centres undefined)	-	-	-	0
CC(C)NC(=O)c1[nH]nc2c1CCc1ccccc1-2	0	2µM	0	0
O=C(Nc1nccs1)c1ccc(-c2ccccc2Cl)o1	0	0	0	0
Cc1ccc(S(=O)(=O)CC(=O)Nc2ccc3nc(C)sc3c2)cc1	0	0	0	0
CCOC(=O)c1ccc(Nc2ncnc3nc[nH]c23)cc1	0	6.31µM	0	0
COc1ccccc1N1CCN(c2nc(CNC(=O)C3CC34CCCC4)nc3ccccc23)CC1 (centres undefined)	-	-	-	0
COc1ccc(C2=C(Nc3ccc(F)cc3)c3ccccc3C2=O)cc1	0	0	-136.7%	0
Cc1nc(CN2CCN(C(=O)CC3(c4ccccc4Cl)CC(=O)N(C)C3=O)CC2)cs1 (centres undefined)	-	-	-	0
Cc1ccc(C)c(N(C)C(=O)Cc2c(C(=O)O)[nH]c3ccc(Cl)cc23)c1	-	0	-	0
Cc1ccc(-c2cc(C(=O)N3CCN(c4ccccc4O)CC3)c3ccccc3n2)o1	0	4.5µM	0	0
COC(=O)N1CCC[C@@]2(CCN(C(=O)Nc3ccc(OC)cc3)C2)C1	-	-	-	0
COc1ccc(CNC(=S)N/N=C(/C)c2ccccc2)cc1	0	7.08µM	0	0
COc1cccc(N2C(=O)CSC23C(=O)N(CC(=O)NCc2ccc(C)cc2)c2ccccc23)c1 (centres undefined)	-	0	-	0
COC(=O)c1cccc(C(=O)N2CCc3c(cnc(C)c3CNC(=O)/C=C/c3cccs3)C2)c1	-	-	-	0
c1ccc(SCc2nc3ccccc3[nH]2)cc1	0	?	0	0
O=C(CCS(=O)(=O)c1ccccc1)N1CCN(c2ccccc2)CC1	0	3.2µM	0	0
OC(c1cccnc1)c1ccc2c(c1)CN(Cc1cn(-c3ccccc3)nc1-c1ccccc1)CCO2 (centres undefined)	-	-	-	0
COc1ccccc1-c1ccnc(-n2ncc(C(=O)NC(C)(C)CO)c2C2CC2)n1	-	-	-	0
Cc1ccc(-c2nnc(Cc3ccc(Cl)cc3)o2)cc1	0	13µM	0	0
Clc1cccc(CSc2nc3ccncc3[nH]2)c1	0	8.91µM	0	0
CC(C)(CNC(=O)c1cnn(-c2ncc3c(n2)-c2ccccc2CCC3)c1C1CC1)N1CCOCC1	-	-	-	0
SMILES	TCR act	BRCA1 expr act	Akt phos inh	PINK1 modulator
COCCN1CCN(C(=O)c2cnn(-c3nccc(-c4ccco4)n3)c2C2CC2)CC1	-	-	-	0
C[n+]1cccc(Br)c1	-	0	-	0
O=C(/C=C/c1ccc(F)cc1)NCc1cccs1	0	14.1µM	0	0
COc1ccccc1NS(=O)(=O)c1cc(NC(=S)Nc2cc(C)cc(C)c2)ccc1Cl	0	0	0	44.7µM
Cc1ccc(S(=O)(=O)N(C)c2ccc(C(=O)Nc3ccccn3)cc2)cc1	0	0	0	0
COCC1CCCN(Cc2ccc3c(c2)CN(C(=O)c2cccnc2OC)CCO3)C1 (centres undefined)	-	-	-	0
CC(C)c1ccc2[nH]c3nc(SCC(=O)N4CCOCC4)nnc3c2c1	0	11µM	0	0
COc1cccc(Cc2nc3cccnc3n2C2CCN(C(=O)c3n[nH]c4c3CCCC4)CC2)c1	-	-	-	0
O=C(Nc1ccc2c(c1)OCO2)N1CCN(c2ccccc2Cl)CC1	0	10µM	0	0
CCCC1CCC(c2ccc(OCC)cc2)=CC1=O (centres undefined)	0	8.9µM	0	0
CCOC(=O)/C(C(N)=NCCCO)=C(/O)c1ccccc1	-	0	0	14.1µM
Cn1cccc1C(=O)OCC(=O)NCc1ccc2c(c1)OCO2	0	0	0	0
CC(=O)NCCNC(=O)c1ccc2c(=O)n(CCc3ccccc3)c(=O)[nH]c2c1	-	4.5µM	-	0
O=C(CSc1ccccn1)Nc1ccc2c(c1)OCCO2	0	11µM	0	0
N#C/C(=C/c1ccc(C(=O)O)cc1)C(=O)Nc1ccccc1	0	0	0	0
O=C(CCCOc1ccc(Cl)cc1)Nc1nncs1	0	0	-112%	0
